We go through 27 compounds from ChEMBL document CHEMBL1157539, “Thousands of chemical starting points for antimalarial lead identification” (Nature, 2010).

Type in all cases: functional
Assay [1] relates to Plasmodium falciparum. The experiment in a line: GSK_TCMDC: Inhibition of Plasmodium falciparum 3D7 in whole red blood cells, using parasite LDH activity as an index of growth. Test compounds present at 2uM.
In assay [2] the test system is Plasmodium falciparum. The experiment in a line: GSK_TCMDC: Inhibition of Plasmodium falciparum Dd2 in whole red blood cells, using parasite LDH activity as an index of growth. Test compounds present at 2uM.
A further assay relates to HepG2. The experiment in a line: GSK_TCMDC: Percent inhibition of human HepG2 cell line. Test compounds present at 10uM.

Regarding `CC(C)n1ncc2c(C(=O)N3CCCCCC3)cc(-c3ccccc3)nc21`, the figures for the Inhibition in the assay on Plasmodium falciparum [1], in the assay with Plasmodium falciparum [2] and with HepG2 were 97%, 42% and 0%, respectively.

On to `O=C(N[C@@H](CC1CCCCC1)C(=O)NC1CCCc2ccccc21)c1ccc(O)c(-c2ccc(Cl)c(Cl)c2)c1` (stereo partly specified), for which the Inhibition in the assay on Plasmodium falciparum [1] is reported as 98%; in the assay on Plasmodium falciparum [2] it was 99%; with HepG2 it was 1%.

With `Cc1cccc2nc(-c3ccc(-c4cccc(NC(=O)NCc5ccccc5)c4)cc3)[nH]c12`, the Inhibition is given as 95% in the assay on Plasmodium falciparum [1], 0% with Plasmodium falciparum [2] and 25% in the assay with HepG2.

Consider `CC(C)c1sc(N2CCN(C)CC2)nc1C(=O)NCCc1ccc(Cl)c(Cl)c1.O=C(O)C(F)(F)F`, for which the Inhibition in the assay with Plasmodium falciparum [1] was 98%; in the assay on Plasmodium falciparum [2] it was 79%; with HepG2 it was 10%.

On to `COc1cccc(Nc2nccc(NCC(O)c3ccc(C(F)(F)F)cc3)n2)c1` (stereo unspecified), for which the Inhibition in the assay with Plasmodium falciparum [1] came to 99%; in the assay with Plasmodium falciparum [2] it was 28%; in the assay with HepG2 it was 14%.

Consider `Fc1ccc2[nH]c(-c3ccc(-c4cccc(CN5CCC(CCN6CCCCC6)CC5)c4)cc3)nc2c1.O=C(O)C(F)(F)F`, for which the Inhibition was found to be 100% with Plasmodium falciparum [1], 100% with Plasmodium falciparum [2] and 96% with HepG2.

Consider `COc1ccc2ncc(Cl)c(NCC3(O)CCC(NCc4ccc5c(n4)NC(=O)CS5)CC3)c2n1.Cl` (stereo unspecified), for which the Inhibition turned out to be 96% in the assay with Plasmodium falciparum [1], 31% with Plasmodium falciparum [2] and 39% with HepG2.

Turning to `CCCCCCN1CCN(Cc2cccc(NC(=O)c3ccc(Cl)c(Cl)c3)c2)CC1.O=C(O)C(F)(F)F`, the figures for the Inhibition in the assay with Plasmodium falciparum [1], with Plasmodium falciparum [2] and with HepG2 were 85%, 51% and 31%, respectively.

As to `CC(C)CCn1c(Sc2ccc(C#N)c([N+](=O)[O-])c2)nnc1-c1ccccc1Cl`, the Inhibition in the assay with Plasmodium falciparum [1] was 93%; with Plasmodium falciparum [2] it was 38%; with HepG2, 20%.

Take `O=C(NCc1ccc(Cl)c(Cl)c1)c1ccc(-c2nc3ccc(F)cc3[nH]2)cc1`: the results for the Inhibition in the assay on Plasmodium falciparum [1], in the assay on Plasmodium falciparum [2] and with HepG2 were 93%, 9% and 0%, respectively.

Regarding `CCCCCCCN1CC[C@@H](CCCc2ccnc3ccc(OCCCCN/C(N)=N/O)cc23)[C@@H](CC)C1.O=C(O)C(=O)O`, the Inhibition was found to be 90% in the assay on Plasmodium falciparum [1], 39% in the assay with Plasmodium falciparum [2] and 27% in the assay with HepG2.

`O=C(NCCc1ccccc1F)c1ccc(N2CCN(c3ccncc3)CC2)cn1.O=C(O)C(F)(F)F`: the Inhibition in the assay with Plasmodium falciparum [1] is listed as 93%; in the assay with Plasmodium falciparum [2], 18%; with HepG2 it was 8%.

Turning to `COCCn1c(Sc2ccc(C#N)c([N+](=O)[O-])c2)nnc1-c1ccc(N(C)C)cc1`, the Inhibition in the assay with Plasmodium falciparum [1] came to 89%; in the assay on Plasmodium falciparum [2] it was 66%; with HepG2 it was 2%.

Turning to `CCN(CC)CCN(Cc1ccc(-c2ccc(C(F)(F)F)cc2)cc1)C(=O)Cn1c(SCc2ccc(F)cc2)cc(=O)c2ccccc21.O=C(O)C(O)C(O)C(=O)O`, the Inhibition in the assay with Plasmodium falciparum [1] worked out at 100%; in the assay on Plasmodium falciparum [2], 70%; in the assay with HepG2 it was 50%.

As to `CC(C)NCc1ccc(-c2ccc(CN3CCCC(c4ccccc4)C3)cc2)c(C(=O)NC2Cc3ccccc3C2)c1.O=C(O)C(F)(F)F` (stereo unspecified), the Inhibition in the assay on Plasmodium falciparum [1] was 96%; with Plasmodium falciparum [2] it was 64%; with HepG2, 41%.

In the case of `C=CCc1cc(Br)ccc1OCCCOc1c(C)nc(N)nc1N.Cl`, the results for the Inhibition with Plasmodium falciparum [1], in the assay with Plasmodium falciparum [2] and with HepG2 were 94%, 96% and 56%, respectively.

For the compound `CCNCc1ccc(-c2cc3ncnc(Nc4ccc(OCc5cccc(F)c5)c(Cl)c4)c3s2)[nH]1`, the figures for the Inhibition in the assay on Plasmodium falciparum [1], in the assay with Plasmodium falciparum [2] and in the assay on HepG2 were 100%, 74% and 22%, respectively.

With `Cc1c(CC(=O)N(C)C2CCN(CCCCCNC(=O)/C=C/c3ccc(Cl)c(Cl)c3)CC2)sc2ccc(Cl)cc12`, the Inhibition was found to be 95% in the assay on Plasmodium falciparum [1], 9% in the assay on Plasmodium falciparum [2] and 93% with HepG2.

In the case of `O=C(NC1CC1c1ccccc1)N(CCCn1ccnc1)Cc1csc(-c2ccc(CNCc3ccccc3)cc2)n1.O=C(O)C(F)(F)F` (stereo unspecified), the Inhibition with Plasmodium falciparum [1] came out at 96%; with Plasmodium falciparum [2], 20%; in the assay on HepG2 it was 6%.

As for `ON=C(c1nc2ccccc2[nH]1)c1nc2ccccc2[nH]1`, the Inhibition in the assay on Plasmodium falciparum [1] is 93%; with Plasmodium falciparum [2], 68%; in the assay with HepG2, 36%.

On to `CCCCNS(=O)(=O)c1ccc(NC(=O)c2cc([N+](=O)[O-])ccc2Cl)cc1`, for which the Inhibition was determined as 92% in the assay on Plasmodium falciparum [1], 47% in the assay with Plasmodium falciparum [2] and 12% in the assay on HepG2.

Take `FC(F)(F)Oc1ccc(Nc2cc(-c3ccncc3)nc(-c3cccnc3)n2)cc1`: the results for the Inhibition in the assay on Plasmodium falciparum [1], in the assay on Plasmodium falciparum [2] and with HepG2 were 94%, 52% and 24%, respectively.

`COc1ccc(CCCCN2C(=O)C(c3ccccc3)(c3ccccc3)N=C2N)cc1.O=C(O)C(F)(F)F`: the Inhibition in the assay on Plasmodium falciparum [1] is 97%; in the assay on Plasmodium falciparum [2] it was 95%; in the assay on HepG2, 40%.

Regarding `O=C(Nc1ccc(-c2cccc(CN3CCC(O)CC3)c2)cc1)c1cccc(Cl)c1.O=C(O)C(F)(F)F`, the Inhibition came to 94% with Plasmodium falciparum [1], 14% in the assay on Plasmodium falciparum [2] and 50% in the assay on HepG2.

For the compound `CCC(C(=O)Nc1cc(=O)[nH]c2nc(-c3ccco3)nn12)c1ccccc1` (stereo unspecified), the values for the Inhibition in the assay on Plasmodium falciparum [1], in the assay with Plasmodium falciparum [2] and with HepG2 were 87%, 68% and 2%, respectively.

`O=C(Nc1ccc(-c2ccc(-c3nc4cc(C(F)(F)F)ccc4[nH]3)s2)cc1)c1ccoc1`: the Inhibition with Plasmodium falciparum [1] came out at 94%; in the assay with Plasmodium falciparum [2] it was 54%; in the assay on HepG2 it was 9%.

On to `O=C(/C=C/c1ccc(Cl)c(Cl)c1)NCCCCCN1CCC(NC(=S)Nc2ccc(F)cc2F)CC1`, for which the Inhibition was 100% with Plasmodium falciparum [1], 18% in the assay on Plasmodium falciparum [2] and 20% in the assay with HepG2.

In general, Inhibition refers to the share of the control response that was lost under treatment. High values mean strong suppression, low ones little suppression.
